Most compounds without a hit are left out; they make up all but 9.9% or so of the library.
Tau ThT inhib: qHTS for Inhibitors of Tau Fibril Formation, Thioflavin T Binding; AID 1460, 2008; recombinant tau K18 P301L, heparin-induced fibrillization, ThT fluorescence; 270,000 compounds, 2.1% hits; Potency, µM (titrated, usually from 57.4 µM), actives largely listed as inhibitors; active means well fitted curve in the direction sought with a large enough effect; inconclusive means small, poorly fitted or top-dose-only effect, or another doubt; inactive means no such curve, though single readings can be large; an effect the other way counts as inactive or inconclusive; further: nearly all actives have a fitted effect of over 55% in size
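Fibril formation assay: tau K18 P301L at 15 uM with trace Alexa 594 label, heparin inducer 20 uM, pH 7 sodium acetate buffer, 37 C for 6 hr; endpoint ThT signal.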
Tau fluor counter: Counterscreen qHTS for Inhibitors of Tau Fibril Formation, Fluorescence Polarization; tau K18 P301L Alexa594 fluorescence, heparin fibrillization; 280,000 compounds, 0.93% hits; AID 1463, 2008; Potency, µM (titrated, usually from 57.7 µM); active means well fitted curve in the direction sought with a large enough effect; inconclusive means small, poorly fitted or top-dose-only effect, or another doubt; inactive means no such curve, though single readings can be large; an effect the other way counts as inactive or inconclusive; further: nearly all actives have a fitted effect of over 55% in size
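Human tau K18 P301L (15 uM unlabeled, 0.24 uM Alexa 594-labeled) in 100 mM sodium acetate pH 7 with 20 uM heparin, 6 hr at 37 C. ThT 30 uM added, 1 hr ambient; Alexa 594 FP and total fluorescence read at 555/632 nm.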
ALDH1A1 inh: qHTS Assay for Inhibitors of Aldehyde Dehydrogenase 1 (ALDH1A1); Aldehyde dehydrogenase 1A1 (Homo sapiens), P00352; Purified ALDH1A1, NADH fluorescence, propionaldehyde substrate; Potency, µM (top dose mostly 75.3 µM), usual class: inhibitors; 220,000 compounds, 7.3% hits
Target sequence (P00352 whole entry, looked up): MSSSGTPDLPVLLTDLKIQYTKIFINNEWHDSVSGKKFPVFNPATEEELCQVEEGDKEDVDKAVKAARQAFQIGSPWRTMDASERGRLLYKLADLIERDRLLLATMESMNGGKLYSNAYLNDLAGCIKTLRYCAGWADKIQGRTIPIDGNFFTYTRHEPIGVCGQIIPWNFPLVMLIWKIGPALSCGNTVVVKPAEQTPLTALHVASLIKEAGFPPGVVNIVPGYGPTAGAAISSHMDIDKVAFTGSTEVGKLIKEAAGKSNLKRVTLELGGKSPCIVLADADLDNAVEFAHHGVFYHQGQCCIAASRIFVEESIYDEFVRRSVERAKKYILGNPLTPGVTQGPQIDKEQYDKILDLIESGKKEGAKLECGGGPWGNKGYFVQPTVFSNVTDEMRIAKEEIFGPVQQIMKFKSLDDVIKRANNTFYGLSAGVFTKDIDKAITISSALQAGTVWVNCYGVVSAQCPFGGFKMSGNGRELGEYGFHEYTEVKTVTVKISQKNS
JMJD2E inh: qHTS Assay for Inhibitors of Human Jumonji Domain Containing 2E (JMJD2E). AID 2147, 2009. JMJD2E catalytic domain, FDH-coupled NADH fluorescence (FDH is formaldehyde dehydrogenase). Potency, µM (doses to about 57.1 µM), actives largely listed as inhibitors. Lysine-specific demethylase 4E (Homo sapiens), B2RXH2. 230,000 compounds, 1.6% hits; further: nearly all actives have a fitted effect of over 50% in size
Tau FP inhib: qHTS for Inhibitors of Tau Fibril Formation, Fluorescence Polarization; Microtubule-associated protein tau (Homo sapiens), P10636; K18 P301L tau heparin fibrillization, Alexa594 FP, 6 h; Potency, µM (doses to about 57.7 µM), hits mostly inhibitors; 280,000 compounds, 0.39% hits; active means well fitted curve in the direction sought with a large enough effect; inconclusive means small, poorly fitted or top-dose-only effect, or another doubt; inactive means no such curve, though single readings can be large; an effect the other way counts as inactive or inconclusive; further: nearly all actives have a fitted effect of over 55% in size
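Human K18 P301L fragment (15 uM unlabeled plus 0.24 uM Alexa 594-labeled) in 100 mM sodium acetate pH 7 with compound, aggregation induced by 20 uM heparin for 6 hr at 37 C. ThT (30 uM) added for 1 hr, then Alexa 594 FP read.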
HPGD block: qHTS Assay for Inhibitors of HPGD (15-Hydroxyprostaglandin Dehydrogenase). purified HPGD, NADH fluorescence kinetic, PGE2 substrate. AID 894, 2007. Potency, µM, usual class: inhibitors. 15-hydroxyprostaglandin dehydrogenase [NAD(+)] (Homo sapiens), P15428. 150,000 compounds, 4.3% hits
Target sequence (P15428 whole entry, looked up): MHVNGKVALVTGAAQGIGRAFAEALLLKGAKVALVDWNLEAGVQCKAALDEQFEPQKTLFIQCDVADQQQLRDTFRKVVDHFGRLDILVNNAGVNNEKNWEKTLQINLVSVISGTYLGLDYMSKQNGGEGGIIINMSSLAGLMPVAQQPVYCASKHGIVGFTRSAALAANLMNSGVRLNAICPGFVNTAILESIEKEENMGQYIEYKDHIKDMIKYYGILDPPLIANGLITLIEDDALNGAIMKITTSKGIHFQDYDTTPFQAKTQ
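20 nM HPGD preincubated 15 min at room temperature with compound in 50 mM Tris-HCl pH 8, 0.01% Tween 20. Started with 1 mM NAD+ and 30 uM prostaglandin E2; NADH fluorescence (360/450 nm) read 5 times over 30-s intervals, last minus first.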
Hits are given with their value; i = inactive; ? = inconclusive; nt = not tested or not shown; [ ] = dose if it differs, or a comment. Unless noted, the call rests on the fitted dose curve; in most records, active means well fitted inhibition curve with a large enough effect (not every such curve was filed as active); inconclusive means small, poorly fitted or top-dose-only effect, or another doubt; inactive means no such curve, though single readings can be large or run the other way.

SMILES	Tau ThT inhib	Tau fluor counter	ALDH1A1 inh	JMJD2E inh	Tau FP inhib	HPGD block
ON=C1CCCCC1	nt	nt	i	nt	nt	i
COC(=O)c1ccccc1NC(=O)c1c(NC(=O)c2ccco2)sc2c1CCC(C(C)(C)C)C2 (stereo not given)	i	i	nt	nt	?	nt
CN(C)c1ccc(/C=[N+](\[O-])C(C)(C)/C=N/O)cc1	i	i	22µM	i	i	i
COc1ccc(CN=Cc2[nH]c3ccc(Br)c(Cl)c3c2O)cc1	15.8µM	?	3.98µM	i	?	?
COc1ccc(N2CCN(C(=O)c3cc(-c4ccc(C)c(F)c4)on3)CC2)cc1	?	?	nt	nt	i	nt
CC(C)/C=N/Nc1nc2c(c(=O)n(C)c(=O)n2C)n1C	28µM	?	nt	i	?	nt
CCCc1cc(=O)[nH]c(Nc2cc(C)cc(C)c2)n1	i	?	nt	nt	i	nt
O=C(N/N=C/c1ccco1)c1cccc(N2CCCC2=O)c1	i	i	i	i	i	i
O=C(NCCc1ccc(Cl)cc1)C(=O)NCC(c1ccc2c(c1)OCO2)N1CCOCC1 (stereo not given)	i	i	nt	nt	i	nt
O=C(N/N=C/c1sc(N2CCCCC2)nc1-c1cccs1)C1CC1	?	?	22.4µM	?	i	nt
Cc1ccc(CNC(=O)c2oc3ccc(S(=O)(=O)N4CCC(C)CC4)cc3c2C)cc1	i	i	nt	nt	i	nt
COC(=O)c1ccc(CNC(=O)COC(=O)C23CC4CC(CC(C4)C2)C3)cc1	i	i	?	i	i	i
Cc1[nH]c2ccccc2c1/C=N/NC(=O)CNC(=O)c1ccc2c(c1)OCCO2	nt	?	nt	i	i	nt
Cc1sc(NC(=O)C2CCCO2)c(C#N)c1C (stereo not given)	i	i	25µM	?	i	i
Cc1cc(F)c(F)c(C(=O)N2CCCCC2C)c1Cl (stereo not given)	i	i	i	i	i	nt
COc1ccc(CN(C(=O)c2cccs2)C(C(=O)NC2CCCCC2)c2ccc3ncccc3c2)cc1 (stereo not given)	i	i	?	i	i	i
O=C(O)C1CCC(NSc2ccccc2[N+](=O)[O-])CC1 (stereo not given)	16µM	i	nt	i	18µM	nt
O=C(CSc1nc2ccccc2c(=O)[nH]1)c1ccc(O)c(O)c1	?	i	?	25µM	i	16µM
COc1ccc(N(CC(=O)NCCSC2CCCCC2)S(C)(=O)=O)c(OC)c1	i	i	14µM	i	i	22µM
Cc1nc(NC(=O)c2ccccc2[N+](=O)[O-])sc1C(=O)N(C)C	i	i	i	i	i	22µM
COc1ncc2ncc(=O)n(Cc3ccc(F)cc3)c2n1	nt	nt	i	nt	nt	i
COCCNc1nc(-c2ccc(N(C)C)cc2)nc2ccccc12	?	?	?	?	i	?
CCOc1ccc(NS(=O)(=O)c2ccc(NC(C)=O)c(OC)c2)cc1	i	i	5.01µM	i	i	i
Cn1c(=O)c2cc3c(nc2n(C)c1=O)CC(c1ccccc1)CC3=O (stereo not given)	i	i	14µM	i	i	nt
O=C(Cn1cnc2c(nnn2Cc2ccc(F)cc2)c1=O)NCc1ccco1	i	i	i	i	i	15.8µM
SMILES	Tau ThT inhib	Tau fluor counter	ALDH1A1 inh	JMJD2E inh	Tau FP inhib	HPGD block
Cn1cnnc1Sc1ccc(/C=C(\CCC(=O)O)c2nc3ccccc3s2)cc1[N+](=O)[O-]	i	i	12µM	i	i	nt
c1ccc(Cn2nnnc2CN2CCN(Cc3ccc4c(c3)OCO4)CC2)cc1	i	i	20µM	i	i	nt
Cn1cccc1/C=C1\SC(=S)N(NC(=O)c2ccc(F)cc2)C1=O	3.55µM	?	nt	i	i	nt
Cc1cc(C)cc(NC(=S)/C(=C(\[O-])c2ccc(Cl)s2)[n+]2cccc(C)c2)c1	?	i	25.1µM	?	i	nt
CCOc1ccc2nc(NC(=O)c3nc(SC(C)C)ncc3Cl)sc2c1	?	i	nt	nt	i	nt
O=C(Oc1c(CN2CCOCC2)cc(Cl)c2cccnc12)c1cccs1	?	i	?	25µM	i	nt
C(=N\Nc1ccccn1)/c1c[nH]c2ccccc12	7.1µM	14µM[quencher]	nt	i	i	nt
CCOc1ccc2nc(N3C(=O)/C(=C/c4ccc(Cl)cc4)NC3=S)sc2c1	4.5µM	?	i	i	i	i
CC(C)c1ccc(N2C(=O)CSC23C(=O)N(Cc2ccccc2F)c2ccccc23)cc1 (stereo not given)	i	i	nt	nt	i	nt
COc1ccccc1OCC(=O)NNc1c2ccccc2nc2ccccc12	17.8µM	15.8µM[quencher]	nt	?	?	nt
Cc1[nH]c2ccccc2c1C(=O)COC(=O)c1ccc([N+](=O)[O-])s1	7.1µM	11µM[quencher]	11µM	i	i	nt
CCOc1ccc2c(c1)[nH]c(=S)n2C	i	i	nt	i	i	nt
N#Cc1c(-c2ccc(Br)cc2)nc2n(c1=O)CCCS2	i	i	35µM	i	i	28µM
Cc1ccc(Nc2nc(N)c([N+](=O)[O-])c(NCc3ccco3)n2)cc1C	16µM	28µM[quencher]	i	i	?	i
Cc1ccc2c(c1)/C(=N/OC(=O)c1ccc(F)cc1)CCS2	i	i	i	i	i	?
CCC(C(=O)Nc1ccccc1)n1nc(-c2cc(C)ccc2C)ccc1=O (stereo not given)	i	i	nt	nt	i	nt
COc1cccc(-c2cc(C(=O)Nc3cc(Cl)ccc3O)on2)c1	?	?	nt	nt	i	nt
O=C(NCc1ccncc1)c1cn(-c2ccccc2)nc1-c1cccnc1	i	i	i	i	i	nt
CCc1nc(SCC(=O)N2CCN(C(=O)c3ccco3)CC2)c2c3c(sc2n1)CCCC3	?	i	28.2µM	i	i	i
COc1ccc(-c2noc(CCC(=O)NCc3ccc(OC)cc3OC)n2)cc1	i	i	nt	nt	i	nt
COc1ccc(NC(=O)C2CCCN2S(=O)(=O)c2ccc3nc(-c4ccccc4)[nH]c3c2)cc1 (stereo not given)	i	i	nt	nt	i	nt
O=C(/C=C/c1cc(Br)ccc1O)c1ccco1	?	i	nt	i	?	nt
Cc1ccccc1Cn1nnc2c(=O)[nH]c(C3CCCN(C(=O)c4ccc(C(C)(C)C)cc4)C3)nc21 (stereo not given)	i	i	nt	nt	i	nt
O=C(NCCc1ccccc1)C1CCC(CNS(=O)(=O)c2cccs2)CC1 (stereo not given)	i	i	4µM	i	i	nt
CCN1CCN(c2cc(C)c3cc(NC(=S)N4CCN(c5ccccc5)CC4)ccc3n2)CC1	?	i	?	?	i	nt
